Results as given in the supplement of paper PMC8728848.
Only a selection was taken, and the strongest signals are over-represented in it overall.

Legend:
Experiment in all cases: glycan array binding signal (z-score within array); higher = stronger binding
Settings in all cases: glycan notation: IUPAC condensed, linker removed
[1] = target: GlcNAc(a1-4)Gal(b1-4)GlcNAc(b1-3)Gal(b1-4)GlcNAc
In short: (§1)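 The binding signal is a Z-score computed within each array and averaged over linkers. Arrays of the same protein sequence at different concentrations or buffers were also averaged together. Data originate from 3228 arrays in the Consortium for Functional Glycomics database, kept only where the protein sequence was available.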

[2] = target: GlcNAc(b1-3)Gal(b1-4)GlcNAc
In short: as §1

[3] = target: GlcNAc(b1-3)Gal(b1-4)GlcNAc(b1-2)Man(a1-3)[GlcNAc(b1-3)Gal(b1-4)GlcNAc(b1-2)Man(a1-6)]Man(b1-4)GlcNAc(b1-4)[Fuc(a1-6)]GlcNAc
In short: as §1

[4] = target: GlcNAc(b1-3)Gal(b1-4)GlcNAc(b1-3)Gal(b1-4)GlcNAc(b1-2)Man(a1-3)[GlcNAc(b1-3)Gal(b1-4)GlcNAc(b1-3)Gal(b1-4)GlcNAc(b1-2)Man(a1-6)]Man(b1-4)GlcNAc(b1-4)GlcNAc
In short: as §1

[5] = target: GlcNAc(b1-3)Gal(b1-4)GlcNAc(b1-3)Gal(b1-4)GlcNAc(b1-3)Gal(b1-4)GlcNAc(b1-2)Man(a1-3)[GlcNAc(b1-3)Gal(b1-4)GlcNAc(b1-3)Gal(b1-4)GlcNAc(b1-3)Gal(b1-4)GlcNAc(b1-2)Man(a1-6)]Man(b1-4)GlcNAc(b1-4)[Fuc(a1-6)]GlcNAc
In short: as §1

Kdn(a2-3)Gal(b1-4)GlcNAc = target: Kdn(a2-3)Gal(b1-4)GlcNAc
In short: as §1

Neu5Ac(a2-3)Gal = target: Neu5Ac(a2-3)Gal
In short: as §1

[6] = target: Neu5Ac(a2-3)Gal(b1-3)GalNAc(b1-3)Gal(a1-4)Gal(b1-4)Glc
In short: as §1

[7] = target: Neu5Ac(a2-3)Gal(b1-3)GlcNAc(b1-3)Gal(b1-4)GlcNAc
In short: as §1

[8] = target: Neu5Ac(a2-3)Gal(b1-3)GlcNAc(b1-6)GalNAc
In short: as §1

[9] = target: Neu5Ac(a2-3)Gal(b1-4)GlcNAc(b1-3)Gal(b1-4)GlcNAc(b1-3)GalNAc
In short: as §1

[10] = target: Neu5Ac(a2-3)Gal(b1-4)[Fuc(a1-3)]GlcNAc
In short: as §1

[11] = target: Neu5Ac(a2-3)Gal(b1-4)[Fuc(a1-3)]GlcNAc(b1-3)Gal(b1-4)[Fuc(a1-3)]GlcNAc(b1-3)Gal(b1-4)[Fuc(a1-3)]GlcNAc
In short: as §1

[12] = target: Neu5Ac(a2-3)Gal(b1-4)[Fuc(a1-3)]GlcNAc(b1-3)GalNAc
In short: as §1

[13] = target: Neu5Ac(a2-3)[Neu5Ac(a2-6)]GalNAc
In short: as §1

[14] = target: Neu5Ac(a2-6)Gal(b1-4)GlcNAc(b1-2)Man
In short: as §1

[15] = target: Neu5Ac(a2-6)Gal(b1-4)GlcNAc(b1-2)Man(a1-3)[Gal(b1-4)GlcNAc(b1-2)Man(a1-6)]Man(b1-4)GlcNAc(b1-4)GlcNAc
In short: as §1

[16] = target: Neu5Ac(a2-8)Neu5Ac(a2-3)Gal(b1-3)GalNAc(b1-4)[Neu5Ac(a2-3)]Gal(b1-4)Glc
In short: as §1

[17] = target: Neu5Ac(a2-8)Neu5Ac(a2-3)[Gal(b1-3)GalNAc(b1-4)]Gal(b1-4)Glc
In short: as §1

[18] = target: Neu5Ac(a2-8)Neu5Ac(a2-8)Neu5Ac(a2-8)Neu5Ac(a2-3)[GalNAc(b1-4)]Gal(b1-4)Glc
In short: as §1

[19] = target: Fuc(a1-2)Gal(b1-3)[Fuc(a1-4)]GlcNAc(b1-3)[Fuc(a1-3)[Gal(b1-4)]GlcNAc(b1-6)]Gal(b1-4)Glc
In short: as §1

[20] = target: Fuc(a1-2)Gal(b1-4)GlcNAc6S
In short: as §1

Fuc(a1-2)[Gal(a1-3)]Gal = target: Fuc(a1-2)[Gal(a1-3)]Gal
In short: as §1

[21] = target: Fuc(a1-3)[Gal(b1-4)]GlcNAc(b1-2)Man(a1-3)[Fuc(a1-3)[Gal(b1-4)]GlcNAc(b1-2)Man(a1-6)]Man(b1-4)GlcNAc(b1-4)GlcNAc
In short: as §1

[22] = target: Gal(a1-3)Gal(b1-4)[Fuc(a1-3)]GlcNAc(b1-2)Man(a1-3)[Gal(a1-3)Gal(b1-4)[Fuc(a1-3)]GlcNAc(b1-2)Man(a1-6)]Man(b1-4)GlcNAc(b1-4)GlcNAc
In short: as §1

[23] = target: Gal(a1-4)Gal(b1-4)GlcNAc(b1-2)Man(a1-3)[Gal(a1-4)Gal(b1-4)GlcNAc(b1-2)Man(a1-6)]Man(b1-4)GlcNAc(b1-4)GlcNAc
In short: as §1

Gal(b1-3)Gal = target: Gal(b1-3)Gal
In short: as §1

[24] = target: Gal(b1-3)GalNAc(a1-3)[Fuc(a1-2)]Gal(b1-4)Glc
In short: as §1

[25] = target: Gal(b1-3)GlcNAc(b1-2)Man(a1-3)[Gal(b1-3)GlcNAc(b1-2)Man(a1-6)]Man(b1-4)GlcNAc(b1-4)GlcNAc
In short: as §1

[26] = target: Gal(b1-3)GlcNAc(b1-3)Gal(b1-4)Glc
In short: as §1

[27] = target: Gal(b1-4)GlcNAc(b1-2)Man(a1-3)[Man(a1-6)]Man(b1-4)GlcNAc(b1-4)GlcNAc
In short: as §1

[28] = target: Gal(b1-4)GlcNAc(b1-2)[Gal(b1-4)GlcNAc(b1-4)]Man(a1-3)[Gal(b1-4)GlcNAc(b1-2)Man(a1-6)]Man(b1-4)GlcNAc(b1-4)GlcNAc
In short: as §1

Gal6S(b1-4)Glc6S = target: Gal6S(b1-4)Glc6S
In short: as §1

GlcNAc(b1-3)Gal = target: GlcNAc(b1-3)Gal
In short: as §1

[29] = target: Man(a1-2)Man(a1-2)Man(a1-3)Man
In short: as §1

[30] = target: Man(a1-2)Man(a1-2)Man(a1-6)[Man(a1-3)]Man
In short: as §1

Man(a1-2)Man(a1-3)Man = target: Man(a1-2)Man(a1-3)Man
In short: as §1

[31] = target: Man(a1-2)Man(a1-3)[Man(a1-2)Man(a1-6)]Man
In short: as §1

[32] = target: Man(a1-2)Man(a1-3)[Man(a1-2)Man(a1-6)]Man(a1-6)[Man(a1-2)Man(a1-2)Man(a1-3)]Man
In short: as §1

[33] = target: Man(a1-2)Man(a1-6)[Man(a1-3)]Man(a1-6)[Man(a1-2)Man(a1-2)Man(a1-3)]Man
In short: as §1

Man(a1-3)[Man(a1-6)]Man = target: Man(a1-3)[Man(a1-6)]Man
In short: as §1

[34] = target: Man(a1-3)[Man(a1-6)]Man(b1-4)GlcNAc(b1-4)GlcNAc
In short: as §1

[35] = target: Neu5Ac(a2-3)Gal(b1-3)[Fuc(a1-4)]GlcNAc
In short: as §1

[36] = target: Neu5Ac(a2-3)Gal(b1-4)GlcNAc
In short: as §1

[37] = target: Neu5Ac(a2-3)Gal(b1-4)[Fuc(a1-3)]GlcNAc(b1-3)Gal
In short: as §1

[38] = target: Neu5Ac(a2-3)[GalNAc(b1-4)]Gal(b1-4)Glc
In short: as §1

[39] = target: Neu5Ac(a2-6)Gal(b1-4)GlcNAc(b1-2)Man(a1-6)Man(b1-4)GlcNAc(b1-4)GlcNAc
In short: as §1

[40] = target: Neu5Ac(a2-6)Gal(b1-4)GlcNAc(b1-3)Gal(b1-4)GlcNAc(b1-3)Gal(b1-4)GlcNAc
In short: as §1

[41] = target: Neu5Ac(b2-6)Gal(b1-4)GlcNAc
In short: as §1

[42] = target: Neu5Gc(a2-3)Gal(b1-3)[Fuc(a1-4)]GlcNAc
In short: as §1

[43] = target: Neu5Gc(a2-3)Gal(b1-4)[Fuc(a1-3)]GlcNAc
In short: as §1

B1: XTP3-B-MRH1 (Homo sapiens), Q96DZ1 (protein)
chain: LLEPLFKQSSCSYRIESYWTYEVCHGKHIRQYHEEKETGQKINIHEYYLGNMLAKNLLFEKEREAEEKEKSNEIPTKNIEGQMTPYYPVGMGNGTPCSLKQNRPRSSTVMYICHPESKHEILSVAEVTTCEYEVVILTPLLCSHPKYRFRA
- glycan array binding signal (z-score) [1]: -0.549
- glycan array binding signal (z-score) [2]: -0.824
- glycan array binding signal (z-score) [3]: -0.235
- glycan array binding signal (z-score) [4]: 2.48
- glycan array binding signal (z-score) [5]: 4.18
- glycan array binding signal (z-score) (Kdn(a2-3)Gal(b1-4)GlcNAc): -0.086
- glycan array binding signal (z-score) (Neu5Ac(a2-3)Gal): -0.797
- glycan array binding signal (z-score) [6]: -0.636
- glycan array binding signal (z-score) [7]: 0.189
- glycan array binding signal (z-score) [8]: -0.811
- glycan array binding signal (z-score) [9]: 3.41
- glycan array binding signal (z-score) [10]: -0.083
- glycan array binding signal (z-score) [11]: -0.381
- glycan array binding signal (z-score) [12]: 2.68
- glycan array binding signal (z-score) [13]: 0.205
- glycan array binding signal (z-score) [14]: 1.44
- glycan array binding signal (z-score) [15]: -0.887
- glycan array binding signal (z-score) [16]: -1.01
- glycan array binding signal (z-score) [17]: 2.49
- glycan array binding signal (z-score) [18]: 1.37

B2: ZG-16 (Homo sapiens), O60844 (protein)
chain: IQARSSSYSGEYGSGGGKRFSHSGNQLDGPITALRVRVNTYYIVGLQVRYGKVWSDYVGGRNGDLEEIFLHPGESVIQVSGKYKWYLKKLVFVTDKGRYLSFGKDSGTSFNAVPLHPNTVLRFISGRSGSLIDAIGLHWDVYPTSCSRCSRGSDDDDKAEPRGPTIKPCPPCKCPAPNLLGGPSVFIFPPKIKDVLMISLSPIVTCVVVDVSEDDPDVQISWFVNNVEVHTAQTQTHREDYNSTLRVVSALPIQHQDWMSGKEFKCKVNNKDLPAPIERTISKPKGSVRAPQVYVLPPPEEEMTKKQVTLTCMVTDFMPEDIYVEWTNNGKTELNYKNTEPVLDSDGSYFMYSKLRVEKKNWVERNSYSCSVVHEGLHNHHTTKSFSRTPGKRTYHHHHHHARKLTR
- glycan array binding signal (z-score) [19]: -0.196
- glycan array binding signal (z-score) [20]: -0.185
- glycan array binding signal (z-score) (Fuc(a1-2)[Gal(a1-3)]Gal): -0.217
- glycan array binding signal (z-score) [21]: 0.273
- glycan array binding signal (z-score) [22]: -0.158
- glycan array binding signal (z-score) [23]: -0.205
- glycan array binding signal (z-score) (Gal(b1-3)Gal): -0.222
- glycan array binding signal (z-score) [24]: -0.193
- glycan array binding signal (z-score) [25]: -0.189
- glycan array binding signal (z-score) [26]: -0.226
- glycan array binding signal (z-score) [27]: -0.146
- glycan array binding signal (z-score) [28]: -0.166
- glycan array binding signal (z-score) (Gal6S(b1-4)Glc6S): -0.16
- glycan array binding signal (z-score) (GlcNAc(b1-3)Gal): -0.231
- glycan array binding signal (z-score) [29]: 8.34
- glycan array binding signal (z-score) [30]: 5.61
- glycan array binding signal (z-score) (Man(a1-2)Man(a1-3)Man): 9.52
- glycan array binding signal (z-score) [31]: 3.69
- glycan array binding signal (z-score) [32]: 1.94
- glycan array binding signal (z-score) [33]: 5.95
- glycan array binding signal (z-score) (Man(a1-3)[Man(a1-6)]Man): 4.25
- glycan array binding signal (z-score) [34]: -0.183
- glycan array binding signal (z-score) [35]: -0.202
- glycan array binding signal (z-score) [36]: -0.209
- glycan array binding signal (z-score) [37]: -0.127
- glycan array binding signal (z-score) [38]: -0.21
- glycan array binding signal (z-score) [39]: -0.209
- glycan array binding signal (z-score) [40]: -0.182
- glycan array binding signal (z-score) [41]: -0.221
- glycan array binding signal (z-score) [42]: -0.132
- glycan array binding signal (z-score) [43]: -0.11
